Experimental data as given in PubChem BioAssay (NCATS).
Records with an inconclusive call do not appear. Active and inactive are the calls of the source. Calls follow the shape of the dose curve; as a rule, active = well fitted curve in the direction sought with a large enough effect; inconclusive = small, poorly fitted or top-dose-only effect, or another doubt; inactive = no such curve, though single readings can be large; an effect the other way counts as inactive or inconclusive.

Key:
[1] = Cell Viability - LYMP2-001 (AID 921); also: series mostly up to about 92 µM; nearly all actives have a fitted effect of over 70% in size
Outline: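 qHTS, 1536-well; lymphoblastoid cells, 24 hr compound, 37 C; ATP by CellTiter-Glo, 30 min RT; luminescence; Hill-fit AC50.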

[2] = MultiTox-Fluor Cytotoxicity Assay - LYMP1-001 - Dead Cells (AID 946)
Outline: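 In this qHTS, 15 uM tetraoctylammonium bromide defined 100% and DMSO defined basal activity. Lymphoblastoid cells (LYMP1-001, 2500 per well) received compound for 16 hr at 37 C before a fluorogenic dead-cell substrate readout at 485/520 nm.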

[3] = MultiTox-Fluor Cytotoxicity Assay - LYMP1-001 - Live Cells (AID 947)
[4] = Cell Viability - LYMP1-002 - Assay at 16 hr (AID 948)
Outline: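 Acute cytotoxicity is scored as a concentration-dependent fall in intracellular ATP in a human lymphoblastoid line (LYMP1-002) after 16 hr compound exposure at 37 C, measured by luciferase luminescence.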

[5] = MultiTox-Fluor Cytotoxicity Assay - LYMP1-002 - Live Cells (AID 955);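 also: cells exposed to compound for 16 hours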
Outline: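 Human lymphoblastoid LYMP1-002 cells, 2500/well, treated 16 h at 37 C in complete medium. Live-cell protease activity via GF-AFC fluorescence (Ex/Em 405/510) after 60 min reagent incubation; AC50 from Hill fits.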

[6] = MultiTox-Fluor Cytotoxicity Assay - LYMP1-002 - Dead Cells (AID 960);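 also: cells exposed to compound for 16 h at 37 °C; nearly all actives have a fitted effect of over 60% in size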
Outline: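 Human lymphoblastoid LYMP1-002 cells, 2500/well, treated 16 h at 37 C; dead-cell protease cleavage of bis-AAF-R110 read by fluorescence (485/520); normalized to DMSO and 15 uM tetraoctylammonium bromide; AC50 from Hill fit.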

[7] = MultiTox-Fluor Cytotoxicity Assay - LYMP1-003 - Dead Cells (AID 961);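 also: cells exposed to compound for 16 h at 37 °C; nearly all actives have a fitted effect of over 70% in size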
Outline: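 Acute toxicity is scored as increased dead-cell protease activity in human lymphoblastoid LYMP1-003 cells after 16 h compound exposure in complete culture medium. Activity is normalized to DMSO basal and 15 uM tetraoctylammonium bromide as full response.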

[8] = MultiTox-Fluor Cytotoxicity Assay - LYMP1-003 - Live Cells (AID 962);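 also: cells exposed to compound for 16 hours at 37 °C; cytotoxic hits lower the live-cell protease signal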
Outline: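 LYMP1-003 lymphoblastoid cells, 2500/well in complete medium, treated 16 h at 37 C; live-cell protease cleavage of GF-AFC read by fluorescence (Ex/Em 405/510) after 60 min reagent; AC50 from Hill fits of concentration-response.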

[9] = Cell Viability - LYMP1-003 - Assay at 24 hr (AID 963)
Outline: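 Human lymphoblastoid LYMP1-003 cells, 2500/well, treated 24 h at 37 C in complete medium. Viability read as intracellular ATP by CellTiter-Glo luminescence after 30 min at room temperature; AC50 from Hill-equation fits of qHTS concentration-response.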

[10] = Cell Viability - LYMP1-003 - Assay at 40 hr (AID 964); also: series mostly up to about 92 µM; nearly all actives have a fitted effect of over 60% in size
Outline: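 LYMP1-003 human lymphoblastoid cells, 2500/well, preincubated 5 h at 37 C, then treated with compound for 40 h at 37 C. Intracellular ATP read by CellTiter-Glo luminescence after 30 min at room temperature; AC50 from Hill-equation fits.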

[11] = Cell Viability - LYMP2-003 (AID 965);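 also: cells exposed to compounds for 24 h before reading; nearly all actives have a fitted effect of over 50% in size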
Outline: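 Acute cytotoxicity is scored as a concentration-dependent drop in intracellular ATP, measured by luciferase luminescence in human lymphoblastoid cells treated for 24 hours at 37 C. AC50 values derive from Hill-equation modelling.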

[12] = Cell Viability - LYMP2-004 (AID 966); also: nearly all actives have a fitted effect of over 65% in size
Outline: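 Lymphoblastoid LYMP2-004 cells, 2500 per well, were preincubated for 5 hr and then treated with compound for 24 h at 37 C in complete medium. Viability was read as cellular ATP by CellTiter-Glo luminescence, and AC50 values were taken from Hill fits to concentration-response data.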

[13] = Cell Viability - LYMP2-005 (AID 967); also: series mostly up to about 92 µM
Outline: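 qHTS viability screen in LYMP2-005 cells: 24 h at 37 C with compound, ATP luminescence via CellTiter-Glo, AC50 from Hill curves.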

[14] = Cell Viability - LYMP2-009 (AID 968); also: series mostly up to about 92 µM; nearly all actives have a fitted effect of over 55% in size
[15] = Cell Viability - LYMP2-011 (AID 969); also: nearly all actives have a fitted effect of over 60% in size
Outline: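 2500 cells/well in complete medium, compound-treated 24 h at 37 C. Viability read as intracellular ATP by CellTiter-Glo luminescence after 30 min at room temperature. AC50 from Hill fits of qHTS concentration-response data.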

[16] = Cell Viability - LYMP2-013 (AID 970); also: series mostly up to about 92 µM; nearly all actives have a fitted effect of over 55% in size
Outline: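 Human lymphoblastoid LYMP2-013 cells, 2500/well, treated 24 h at 37 C in complete medium; viability as intracellular ATP by CellTiter-Glo luminescence after 30 min. AC50 from Hill fits of qHTS concentration-response.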

[17] = Cell Viability - LYMP2-015 (AID 971); also: nearly all actives have a fitted effect of over 55% in size
Outline: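 LYMP2-015 human lymphoblastoid cells (2500/well) in complete medium, compound-treated 24 h at 37 C; viability read as cellular ATP by CellTiter-Glo luminescence after 30 min at room temperature. AC50 from Hill-equation fits of qHTS concentration-response data.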

[18] = Cell Viability - LYMP2-017 (AID 972); also: series mostly up to about 92 µM; nearly all actives have a fitted effect of over 55% in size
Outline: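 LYMP2-017 human lymphoblastoid cells (2500/well) settled 5 hr at 37 C, then exposed to compound 24 hr at 37 C in complete medium. Viability taken as intracellular ATP by CellTiter-Glo luminescence after 30 min at RT; AC50 from Hill fits.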

[19] = Cell Viability - LYMP2-019 (AID 973); also: nearly all actives have a fitted effect of over 55% in size
Outline: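 Human lymphoblastoid LYMP2-019 cells (2500/well) preincubated 5 h at 37 C, then treated 24 h at 37 C in complete medium. Viability by CellTiter-Glo ATP luminescence after 30 min at room temperature; AC50 from Hill fits.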

[20] = Cell Viability - LYMP2-021 (AID 974)
Outline: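 Human lymphoblastoid LYMP2-021 cells, 2500/well in complete medium, treated 24 hours at 37 C. Intracellular ATP by CellTiter-Glo luminescence (30 min, RT); AC50 from Hill fits of concentration-response.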

Measured: outcome

CC(C)(c1cc(Br)c(O)c(Br)c1)c1cc(Br)c(O)c(Br)c1
inactive: all assays above
